For one experiment, the target named is AR (gene 367) (UniProt P10275). Kind of experiment: ACEA_AR_antagonist_80hr: ACEA Biosciences xCELLigence Real-Time Cell Analysis on Androgen Receptor Antagonism for Proliferation (AID 2283787).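 Also: 22Rv1 human prostate cancer cells with growth followed by electrical impedance; hits lower the impedance growth signal relative to DMSO.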 A digest of the protocol: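 Impedance readout (RT-CES), 80 h post-dose; loss-of-signal vs DMSO baseline. 22Rv1 cells in assay medium. Compounds: 8-pt 1:4 series, max 100 uM final, up to 0.5% DMSO; n = 2.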

The target of experiment [1] is Estrogen receptor beta (Homo sapiens) (UniProt Q92731). The experiment can be described thus: ATG_hERb_XSP1: Attagene TRANS-FACTORIAL Multi-Species (XSP1) HepG2 Assay for human Estrogen Receptor (ESR2) (AID 2283788). A digest of the protocol:
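Read-out: reporter mRNA induction by RT-PCR, HpaI digestion and capillary electrophoresis fluorescence, fitted in positive direction relative to DMSO baseline. Human liver HepG2 cells expressing ERβ-Gal4 fusion, dosed 24 h, medium containing 3 nM 6-alpha-fluorotestosterone.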

Experiment [2] concerns the target GAL4 Transcription Factor (Internal Marker), GAL4 (gene 855828) (UniProt P04386). Kind of experiment: ATG_GAL4_XSP1: Attagene TRANS-FACTORIAL Multi-Species (XSP1) HepG2 Assay for GAL4 Transcription Factor (Internal Marker) (AID 2283789). A digest of the protocol: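 HepG2 cells transiently transfected with multiplexed GAL4-UAS reporter units were exposed for 24 h with 3 nM 6-alpha-fluorotestosterone present. Reporter mRNA was quantified by RT-PCR, FAM labelling, HpaI digestion and capillary electrophoresis; background-control readout, gain-of-signal versus DMSO.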

Experiment [3] is described as follows: ATG_M_06_XSP1: Attagene TRANS-FACTORIAL Multi-Species (XSP1) HepG2 Assay for M06 Transcription Factor (Internal Marker) (AID 2283790). The essentials: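 Transfected HepG2 multi-reporter system treated 24 h in the presence of 3 nM 6-alpha-fluorotestosterone. The M06 internal marker transcript was quantified by RT-PCR with capillary electrophoresis as a background control, and gain of signal was scored versus DMSO.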

Experiment [4] is described as follows: ATG_M_61_XSP1: Attagene TRANS-FACTORIAL Multi-Species (XSP1) HepG2 Assay for M61 Transcription Factor (Internal Marker) (AID 2283797). The essentials:
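HepG2 cells transiently transfected with multiplexed GAL4-driven reporter units, dosed 24 h with 3 nM 6-alpha-fluorotestosterone present. Reporter mRNA quantified by RT-PCR, 6-FAM labelling, HpaI digestion and capillary electrophoresis; internal-marker background control, gain of signal versus DMSO.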

The nature of experiment [5]: ATG_M_32_XSP1: Attagene TRANS-FACTORIAL Multi-Species (XSP1) HepG2 Assay for M32 Transcription Factor (Internal Marker) (AID 2283799). The essentials:
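HepG2 cells transiently transfected with multi-species TRANS reporter units, dosed 24 h with 3 nM 6-alpha-fluorotestosterone present. Internal-marker reporter mRNA quantified by RT-PCR and capillary electrophoresis; positive-direction fit versus DMSO.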

In experiment [6] the target is Peroxisome proliferator-activated receptor gamma (Homo sapiens) (UniProt P37231). Kind of experiment: ATG_hPPARg_XSP1: Attagene TRANS-FACTORIAL Multi-Species (XSP1) HepG2 Assay for human Peroxisome Proliferator-activated Receptor gamma (PPARg) (AID 2283800). The essentials: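 HepG2 cells transiently transfected with GAL4-UAS reporter units carrying chimeric NR-Gal4 proteins; 3 nM 6-alpha-fluorotestosterone present. After 24 h dosing, reporter mRNA quantified by RT-PCR and capillary electrophoresis; gain of signal relative to DMSO.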

For experiment [7], the target named is mouse Peroxisome Proliferator-activated Receptor gamma (PPARg), Pparg (gene 19016) (UniProt P37238). Kind of experiment: ATG_mPPARg_XSP1: Attagene TRANS-FACTORIAL Multi-Species (XSP1) HepG2 Assay for mouse Peroxisome Proliferator-activated Receptor gamma (PPARg) (AID 2283802). A digest of the protocol: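 HepG2 cells transiently transfected with GAL4-UAS reporter units driven by mouse PPARg–GAL4 chimera; 3 nM 6-alpha-fluorotestosterone present. After 24 h dosing, reporter mRNA quantified by RT-PCR, fluorescent labelling and capillary electrophoresis; gain of signal versus DMSO.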

Experiment [8] addresses Nuclear receptor subfamily 1 group I member 2 (Mus musculus) (UniProt O54915). Kind of experiment: ATG_mPXR_XSP1: Attagene TRANS-FACTORIAL Multi-Species (XSP1) HepG2 Assay for mouse Pregnane X Receptor (PXR) (AID 2283803). The essentials:
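Transiently transfected HepG2 cells expressing a receptor-Gal4 chimera drive a GAL4-UAS reporter; 3 nM 6-alpha-fluorotestosterone included. Reporter mRNA read 24 h post-dose by RT-PCR and capillary electrophoresis; gain of signal relative to DMSO.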

Experiment [9] has as its target zebrafish Thyroid Hormone Receptor beta (TRb), thrb (gene 30607) (UniProt Q9PVE4). The experiment can be described thus: ATG_zfTRb_XSP1: Attagene TRANS-FACTORIAL Multi-Species (XSP1) HepG2 Assay for zebrafish Thyroid Hormone Receptor beta (TRb) (AID 2283809). The essentials: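 HepG2 cells transiently transfected with multiplexed GAL4-UAS reporter units expressing chimeric zebrafish TRb–Gal4. Dosed 24 h with 3 nM 6-alpha-fluorotestosterone present; reporter mRNA measured by RT-PCR, HpaI digestion and capillary electrophoresis; gain of signal versus DMSO.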

Experiment [10] in a line: ATG_XTT_Cytotoxicity_XSP1: Cytotoxicity Assessment in the Attagene TRANS-FACTORIAL Multi-Species (XSP1) HepG2 Assay (AID 2283810). A digest of the protocol: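 XTT viability readout taken at 24 hours post-dosing in HepG2 liver cells co-treated with 3 nM 6-alpha-fluorotestosterone. Signal loss relative to DMSO controls reflects cytotoxicity.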
The nature of experiment [11]: ATG_M_06_XSP2: Attagene TRANS-FACTORIAL Multi-Species (XSP2) HepG2 Assay for M06 Transcription Factor (Internal Marker) (AID 2283811).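 Also: hits are increases in signal above the DMSO baseline.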 The essentials: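 HepG2 cells transiently transfected with GAL4-UAS multi-reporter constructs, dosed 24 h with 3 nM 6-alpha-fluorotestosterone plus 1.5 nM norgestrel present to stimulate androgen receptor. Reporter mRNA quantified by RT-PCR, 6-FAM labelling, HpaI digestion and capillary electrophoresis; gain-of-signal fitted versus DMSO baseline.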

For experiment [12], the system named is turtle Estrogen Receptor (ERa), gene 101933533. Kind of experiment: ATG_trERa_XSP2: Attagene TRANS-FACTORIAL Multi-Species (XSP2) HepG2 Assay for turtle Estrogen Receptor (ERa) (AID 2283812).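 Also: human HepG2 liver cells transiently expressing turtle ERa-Gal4 chimeric receptor; actives raise reporter signal above DMSO so AC50 reflects agonist activity.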 The essentials:
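HepG2 cells transiently transfected with GAL4-UAS reporter units expressing turtle ERa-Gal4 chimera. Reporter mRNA measured after 24 h dosing by RT-PCR, fluorescent labelling and capillary electrophoresis; gain of signal fitted versus DMSO.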

Experiment [13] concerns the target Estrogen receptor beta (Homo sapiens) (UniProt Q92731). The experiment can be described thus: ATG_hERb_XSP2: Attagene TRANS-FACTORIAL Multi-Species (XSP2) HepG2 Assay for human Estrogen Receptor (ERb) (AID 2283813).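 Also: actives raise reporter mRNA above DMSO so AC50 reflects agonist induction.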 The essentials:
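HepG2 cells transiently transfected with GAL4-UAS reporter units and chimeric human ERb-Gal4, 24 h exposure. Reporter mRNA quantified by RT-PCR with FAM labelling, HpaI digestion and capillary electrophoresis; gain of signal versus DMSO.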

Experiment [14] has as its target frog Thyroid hormone Receptor alpha (TRa), thra-a (gene 397942) (UniProt P15204). The experiment can be described thus: ATG_frTRa_XSP1: Attagene TRANS-FACTORIAL Multi-Species (XSP1) HepG2 Assay for frog Thyroid hormone Receptor alpha (TRa) (AID 2283804). A digest of the protocol:
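HepG2 cells transiently transfected with frog TRa-GAL4 chimeric reporter units, dosed 24 hr with 3 nM 6-alpha-fluorotestosterone present; reporter mRNA quantified by RT-PCR, fluorescent labelling and capillary electrophoresis, gain of signal versus DMSO.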

The subject of experiment [15] is turtle Thyroid Hormone Receptor, alpha (TRa), gene 101949057. Kind of experiment: ATG_trTRa_XSP1: Attagene TRANS-FACTORIAL Multi-Species (XSP1) HepG2 Assay for turtle Thyroid Hormone Receptor, alpha (TRa) (AID 2283806). A digest of the protocol:
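HepG2 cells transiently transfected with GAL4-UAS reporter units and chimeric receptor-Gal4 constructs, with 3 nM 6-alpha-fluorotestosterone present. Reporter mRNA was quantified 24 h after dosing by RT-PCR, 6-FAM labelling and capillary electrophoresis; gain of signal versus DMSO.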

In experiment [16] the target is zebrafish Thyroid Hormone Receptor alpha (TRa), thraa (gene 30670) (UniProt Q98867). The experiment can be described thus: ATG_zfTRa_XSP1: Attagene TRANS-FACTORIAL Multi-Species (XSP1) HepG2 Assay for zebrafish Thyroid Hormone Receptor alpha (TRa) (AID 2283807). The essentials:
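HepG2 cells transiently transfected with GAL4-UAS reporter units including a zebrafish TRa–Gal4 chimera, dosed 24 h with 3 nM 6-alpha-fluorotestosterone present. Reporter mRNA quantified by RT-PCR and capillary electrophoresis; gain versus DMSO.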

Results filed as inconclusive are left out. The source made the active and inactive calls. The calls were made as follows: active = hit-call score of the fitted dose curve at least 0.9, where 1 is the maximum; inconclusive = response in the unintended direction; inactive = score below 0.9.

AR (gene 367), sequence (P10275 whole entry, looked up): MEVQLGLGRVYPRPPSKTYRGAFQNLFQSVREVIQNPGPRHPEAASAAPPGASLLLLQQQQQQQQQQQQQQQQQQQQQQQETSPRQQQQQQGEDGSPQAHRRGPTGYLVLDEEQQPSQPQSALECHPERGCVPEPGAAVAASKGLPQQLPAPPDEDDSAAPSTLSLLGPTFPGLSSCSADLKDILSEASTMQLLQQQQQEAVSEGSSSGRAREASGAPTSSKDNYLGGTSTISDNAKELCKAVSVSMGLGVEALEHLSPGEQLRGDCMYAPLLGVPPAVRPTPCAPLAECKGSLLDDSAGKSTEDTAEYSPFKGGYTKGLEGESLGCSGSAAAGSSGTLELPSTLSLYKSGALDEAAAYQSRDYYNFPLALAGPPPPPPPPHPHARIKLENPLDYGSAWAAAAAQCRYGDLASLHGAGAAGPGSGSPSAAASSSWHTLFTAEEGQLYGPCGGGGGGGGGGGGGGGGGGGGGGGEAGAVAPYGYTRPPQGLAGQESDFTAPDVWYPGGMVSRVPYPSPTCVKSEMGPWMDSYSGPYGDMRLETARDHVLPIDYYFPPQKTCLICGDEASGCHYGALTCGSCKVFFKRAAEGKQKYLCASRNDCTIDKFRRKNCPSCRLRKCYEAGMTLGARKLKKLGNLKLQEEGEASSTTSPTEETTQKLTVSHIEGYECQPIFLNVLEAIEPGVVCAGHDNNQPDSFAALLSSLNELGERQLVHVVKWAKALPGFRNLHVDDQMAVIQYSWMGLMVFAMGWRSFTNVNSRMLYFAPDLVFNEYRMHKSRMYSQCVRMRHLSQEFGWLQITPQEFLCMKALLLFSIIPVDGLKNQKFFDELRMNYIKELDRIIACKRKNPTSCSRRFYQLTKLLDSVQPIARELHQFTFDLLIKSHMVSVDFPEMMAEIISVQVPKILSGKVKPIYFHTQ
Estrogen receptor beta (Homo sapiens), sequence (Q92731 whole entry, looked up, the tested form may be a part): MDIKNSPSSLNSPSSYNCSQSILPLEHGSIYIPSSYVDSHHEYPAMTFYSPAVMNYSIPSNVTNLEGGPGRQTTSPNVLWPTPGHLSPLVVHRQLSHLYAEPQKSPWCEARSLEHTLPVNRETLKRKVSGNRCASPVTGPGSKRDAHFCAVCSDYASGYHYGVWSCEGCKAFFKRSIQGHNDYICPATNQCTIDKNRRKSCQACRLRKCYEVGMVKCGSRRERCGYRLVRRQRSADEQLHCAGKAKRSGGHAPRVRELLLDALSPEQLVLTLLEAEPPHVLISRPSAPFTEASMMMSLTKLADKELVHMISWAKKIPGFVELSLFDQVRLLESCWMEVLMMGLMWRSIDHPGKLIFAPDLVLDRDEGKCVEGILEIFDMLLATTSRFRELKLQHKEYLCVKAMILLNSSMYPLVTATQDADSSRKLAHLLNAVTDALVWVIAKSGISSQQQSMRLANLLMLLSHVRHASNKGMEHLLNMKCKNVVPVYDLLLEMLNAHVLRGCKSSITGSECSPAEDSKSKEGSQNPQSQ
zebrafish Thyroid Hormone Receptor beta (TRb), thrb (gene 30607), sequence (Q9PVE4 whole entry, looked up, the tested form may be a part): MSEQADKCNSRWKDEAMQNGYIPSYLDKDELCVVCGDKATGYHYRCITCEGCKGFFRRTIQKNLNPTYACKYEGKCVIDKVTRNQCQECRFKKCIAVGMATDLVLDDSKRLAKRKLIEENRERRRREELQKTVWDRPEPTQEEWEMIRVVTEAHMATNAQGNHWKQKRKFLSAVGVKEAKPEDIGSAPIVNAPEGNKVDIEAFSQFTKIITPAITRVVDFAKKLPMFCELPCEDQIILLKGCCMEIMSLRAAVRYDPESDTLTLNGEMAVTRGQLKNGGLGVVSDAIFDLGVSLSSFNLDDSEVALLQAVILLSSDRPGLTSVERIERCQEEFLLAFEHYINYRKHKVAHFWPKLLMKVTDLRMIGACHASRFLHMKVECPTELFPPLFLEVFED
Nuclear receptor subfamily 1 group I member 2 (Mus musculus), sequence (O54915 whole entry, looked up, the tested form may be a part): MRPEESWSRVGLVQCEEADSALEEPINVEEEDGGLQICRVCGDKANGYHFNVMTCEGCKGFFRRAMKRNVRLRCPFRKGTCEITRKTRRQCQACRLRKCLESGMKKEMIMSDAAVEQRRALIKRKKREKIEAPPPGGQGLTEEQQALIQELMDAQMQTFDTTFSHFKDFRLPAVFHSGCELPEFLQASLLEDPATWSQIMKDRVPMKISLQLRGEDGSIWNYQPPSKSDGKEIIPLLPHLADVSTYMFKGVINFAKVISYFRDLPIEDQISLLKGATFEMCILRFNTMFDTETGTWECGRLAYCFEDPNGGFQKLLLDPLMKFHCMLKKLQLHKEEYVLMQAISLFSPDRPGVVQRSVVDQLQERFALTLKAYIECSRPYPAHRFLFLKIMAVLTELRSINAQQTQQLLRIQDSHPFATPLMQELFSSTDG
mouse Peroxisome Proliferator-activated Receptor gamma (PPARg), Pparg (gene 19016), sequence (P37238 whole entry, looked up, the tested form may be a part): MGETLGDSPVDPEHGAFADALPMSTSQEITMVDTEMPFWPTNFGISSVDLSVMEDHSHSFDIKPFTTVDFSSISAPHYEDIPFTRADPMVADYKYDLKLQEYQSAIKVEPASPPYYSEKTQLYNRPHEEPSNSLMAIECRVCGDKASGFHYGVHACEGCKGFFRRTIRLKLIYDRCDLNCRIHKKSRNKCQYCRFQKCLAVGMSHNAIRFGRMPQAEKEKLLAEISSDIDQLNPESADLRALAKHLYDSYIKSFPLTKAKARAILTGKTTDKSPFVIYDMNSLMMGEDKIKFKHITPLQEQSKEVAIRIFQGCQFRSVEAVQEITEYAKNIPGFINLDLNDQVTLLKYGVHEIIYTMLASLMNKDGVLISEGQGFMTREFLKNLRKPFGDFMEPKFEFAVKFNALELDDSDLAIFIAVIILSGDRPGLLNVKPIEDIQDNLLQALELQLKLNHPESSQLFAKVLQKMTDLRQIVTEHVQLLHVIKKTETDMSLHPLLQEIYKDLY
Peroxisome proliferator-activated receptor gamma (Homo sapiens), sequence (P37231 whole entry, looked up, the tested form may be a part): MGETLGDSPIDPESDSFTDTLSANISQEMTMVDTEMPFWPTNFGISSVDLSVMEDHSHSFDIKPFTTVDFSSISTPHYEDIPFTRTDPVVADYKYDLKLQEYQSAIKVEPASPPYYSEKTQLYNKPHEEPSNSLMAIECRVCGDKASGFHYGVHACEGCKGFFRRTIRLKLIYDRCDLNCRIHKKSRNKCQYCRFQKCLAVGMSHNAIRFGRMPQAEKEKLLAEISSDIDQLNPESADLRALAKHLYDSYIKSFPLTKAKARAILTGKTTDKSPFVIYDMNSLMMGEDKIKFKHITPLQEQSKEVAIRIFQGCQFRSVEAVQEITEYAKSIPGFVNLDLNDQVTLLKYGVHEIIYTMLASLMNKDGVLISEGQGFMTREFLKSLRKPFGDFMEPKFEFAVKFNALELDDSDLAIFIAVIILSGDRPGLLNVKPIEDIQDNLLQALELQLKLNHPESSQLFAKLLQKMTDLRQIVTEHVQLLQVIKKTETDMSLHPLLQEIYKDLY
frog Thyroid hormone Receptor alpha (TRa), thra-a (gene 397942), sequence (P15204 whole entry, looked up, the tested form may be a part): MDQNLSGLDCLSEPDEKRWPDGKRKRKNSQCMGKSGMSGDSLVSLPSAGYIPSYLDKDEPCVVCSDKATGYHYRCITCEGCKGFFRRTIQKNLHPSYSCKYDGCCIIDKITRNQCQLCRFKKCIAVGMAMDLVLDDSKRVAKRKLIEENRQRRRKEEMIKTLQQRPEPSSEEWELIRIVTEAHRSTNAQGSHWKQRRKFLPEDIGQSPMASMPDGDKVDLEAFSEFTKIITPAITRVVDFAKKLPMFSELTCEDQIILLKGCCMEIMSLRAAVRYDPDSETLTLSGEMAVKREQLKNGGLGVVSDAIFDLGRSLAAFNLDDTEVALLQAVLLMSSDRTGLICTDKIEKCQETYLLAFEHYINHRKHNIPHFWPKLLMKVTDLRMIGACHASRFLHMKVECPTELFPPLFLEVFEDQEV
GAL4 Transcription Factor (Internal Marker), GAL4 (gene 855828), sequence (P04386 whole entry, looked up, the tested form may be a part): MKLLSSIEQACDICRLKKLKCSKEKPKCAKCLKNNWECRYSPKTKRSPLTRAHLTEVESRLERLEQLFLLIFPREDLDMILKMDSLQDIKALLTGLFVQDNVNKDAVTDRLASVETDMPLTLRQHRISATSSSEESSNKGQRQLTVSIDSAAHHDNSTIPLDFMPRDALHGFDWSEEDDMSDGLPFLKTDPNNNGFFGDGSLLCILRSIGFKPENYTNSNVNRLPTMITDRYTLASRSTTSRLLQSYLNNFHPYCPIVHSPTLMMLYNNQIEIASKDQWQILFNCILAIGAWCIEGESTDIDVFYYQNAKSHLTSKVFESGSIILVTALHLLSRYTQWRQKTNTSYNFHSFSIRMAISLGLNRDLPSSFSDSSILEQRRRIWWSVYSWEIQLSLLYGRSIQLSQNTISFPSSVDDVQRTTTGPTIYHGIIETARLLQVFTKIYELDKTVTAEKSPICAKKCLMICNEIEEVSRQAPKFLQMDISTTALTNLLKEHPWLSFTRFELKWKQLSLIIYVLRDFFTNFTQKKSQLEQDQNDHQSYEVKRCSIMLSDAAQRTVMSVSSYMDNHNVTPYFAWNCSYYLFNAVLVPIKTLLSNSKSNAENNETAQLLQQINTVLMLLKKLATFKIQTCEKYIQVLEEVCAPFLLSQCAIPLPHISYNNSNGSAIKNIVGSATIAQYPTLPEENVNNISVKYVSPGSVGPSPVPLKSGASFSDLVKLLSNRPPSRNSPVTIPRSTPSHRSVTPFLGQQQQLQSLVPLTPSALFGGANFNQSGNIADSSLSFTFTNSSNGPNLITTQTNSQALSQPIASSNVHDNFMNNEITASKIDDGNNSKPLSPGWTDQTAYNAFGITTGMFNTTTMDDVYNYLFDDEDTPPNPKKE
zebrafish Thyroid Hormone Receptor alpha (TRa), thraa (gene 30670), sequence (Q98867 whole entry, looked up, the tested form may be a part): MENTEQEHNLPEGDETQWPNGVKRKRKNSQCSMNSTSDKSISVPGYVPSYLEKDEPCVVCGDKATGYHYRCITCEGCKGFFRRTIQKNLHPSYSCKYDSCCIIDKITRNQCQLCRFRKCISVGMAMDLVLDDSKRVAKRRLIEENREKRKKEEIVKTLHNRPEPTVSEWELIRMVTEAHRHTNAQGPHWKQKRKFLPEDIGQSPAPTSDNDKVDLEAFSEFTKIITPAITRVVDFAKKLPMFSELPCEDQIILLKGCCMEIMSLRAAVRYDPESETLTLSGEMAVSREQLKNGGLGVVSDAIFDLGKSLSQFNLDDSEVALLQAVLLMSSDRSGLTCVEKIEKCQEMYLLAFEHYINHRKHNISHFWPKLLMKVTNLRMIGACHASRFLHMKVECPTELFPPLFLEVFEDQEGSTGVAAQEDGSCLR

As a reminder, the AC50 is the midpoint of the concentration-response curve, whichever way the signal moves. For the compound `Cc1c2ccccc2c(C)c2c1ccc1ccccc12`, the AC50 in the experiment with AR (gene 367) is 46.5 µM (active); in [6], 23.2 µM (active); in experiment [7], 13.8 µM (active); in [8] it was 0.828 µM (active); in experiment [9], 60.9 µM (active); in [10], 33.2 µM (active). Besides, the half-maximal activity concentration (AC50) in experiment [12] is 1.53 µM (active); in experiment [13], 24.7 µM (active). In addition, the call in experiment [1], in experiment [2], in [3], in experiment [4], in experiment [5] and in [11] was inactive.

In the case of `OCCO`, the call with AR (gene 367) was inactive.

As to `Oc1ccc2ccccc2c1`, in the experiment with AR (gene 367), the outcome was inactive.

For the compound `NC(=O)c1nc(-c2cccc(-c3cc(F)ccc3OCC(F)(F)C(F)(F)F)c2)n[nH]1`, in the experiment with AR (gene 367), the AC50 is 18.4 µM (active).

For `COc1cc(C(=O)NC2CCN(C)CC2)ccc1Nc1ncc2c(n1)N(C1CCCC1)CC(F)(F)C(=O)N2C`, in the experiment with AR (gene 367), the AC50 was 0.0058 µM (active).

Take `NCc1cccc(C2CCN(C(=O)c3ccc(C#Cc4ccccc4F)o3)CC2)c1`: in the experiment with AR (gene 367), the AC50 is 23.5 µM (active).

As to `CCCCCCCCN(C)CCCCCCCC`, in the experiment with AR (gene 367), the result was inactive.

Consider `Cc1cc(F)ccc1-c1cc(N2CC[C@@H](O)[C@H]2CO)ncc1N(C)C(=O)C(C)(C)c1cc(C(F)(F)F)cc(C(F)(F)F)c1`, for which the AC50 with AR (gene 367) was 6.76 µM (active).

With `C[C@]12CC[C@@H]3c4ccc(O)cc4CC[C@H]3[C@@H]1CCC2=O`, the result in experiment [3], in experiment [4], in [14], in experiment [15], in experiment [16] and in [9] was inactive. For the same compound, the outcome in experiment [10] and in [11] was inactive. In [12], the AC50 is 0.00533 µM (active).

`O=C(O)Cn1c(=O)n(Cc2ccc(Br)cc2F)c(=O)c2ccc(Cl)cc21`: in the experiment with AR (gene 367), the compound was called inactive.

Regarding `CN(C)C(=O)C1(N2CCCCC2)CCN(CC[C@@]2(c3ccc(Cl)c(Cl)c3)CN(C(=O)c3ccccc3)CCO2)CC1`, the concentration at half-maximal activity (AC50) with AR (gene 367) was 13.6 µM (active).

On to `O=C(Nc1ccc(Cl)cc1)Nc1ccc(Cl)c(Cl)c1`, for which the AC50 with AR (gene 367) was 5.97 µM (active).

Take `O=C(O)Cc1cc(I)c(Oc2ccc(O)c(I)c2)c(I)c1`: the call in experiment [11], in [12] and in experiment [13] was inactive.

In the case of `CCCCCCCCCC(=O)O`, the compound was classed as inactive in the experiment with AR (gene 367).

Turning to `CCN(Cc1cccnc1)C(=O)c1cccc(Cl)c1[C@]1(C)C(=O)N(Cc2ccc(OC)cc2OC)c2ccc(Cl)cc21`, the AC50 in the experiment with AR (gene 367) was 32 µM (active).
